Activity calls are given as the source filed them.
Target: Torsin-1A-interacting protein 2 (Homo sapiens) (UniProt Q8NFQ8)
Assay: LULL1 binders on small-molecule microarray, primary screen, cell lysate, human LULL1 lysate, 635/667 nm fluorescence (AID 1092);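 further: probe is lysate of COS7 cells overexpressing human LULL1; score merges per-feature 667 nm fluorescence with signal-to-noise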
Conditions: hLULL1 lysate binding, 635 nm fluorescence, higher = more signal

Torsin-1A-interacting protein 2 (Homo sapiens), sequence (Q8NFQ8 whole entry, looked up): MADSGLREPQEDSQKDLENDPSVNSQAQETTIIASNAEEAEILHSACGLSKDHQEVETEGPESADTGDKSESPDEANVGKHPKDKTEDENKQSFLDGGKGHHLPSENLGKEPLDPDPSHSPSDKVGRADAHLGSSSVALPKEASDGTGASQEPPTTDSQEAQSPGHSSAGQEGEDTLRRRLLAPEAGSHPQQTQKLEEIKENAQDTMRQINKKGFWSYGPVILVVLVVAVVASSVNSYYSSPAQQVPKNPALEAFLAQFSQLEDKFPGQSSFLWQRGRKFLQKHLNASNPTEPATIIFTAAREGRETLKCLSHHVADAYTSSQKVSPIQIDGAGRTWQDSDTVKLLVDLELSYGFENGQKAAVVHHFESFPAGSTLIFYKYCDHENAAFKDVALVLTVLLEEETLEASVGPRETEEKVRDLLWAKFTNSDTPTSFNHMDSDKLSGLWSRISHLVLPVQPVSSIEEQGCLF

| Compound | composite z-score |
| --- | --- |
| NC(=O)[C@@H]1[C@H]2C(=O)O[C@H](c3ccccc3)[C@H](c3ccccc3)N2[C@H](c2ccc(O)cc2)[C@@]12C(=O)Nc1ccc(C#CC3(O)CCCCCC3)cc12 | 2.14 |
| COc1cc2c(cc1O)C(C1CC1)N(Cc1cc3c(cc1Br)OCO3)CC2 (centres undefined) | 1.61 |
| CCCCCC1=C2CNC(CCC)(C(=O)OC)C=C2C(C)C1=O (centres undefined) | 2.13 |
| COc1ccc(C(O)C2C=CC3C(=O)NC(=O)C3N2Nc2ccccn2)c2ccccc12 (centres undefined) | 1.02 |
| COC(=O)C(CC#Cc1ccc2c(c1)[C@]1(C(=O)N2)[C@H](C(=O)O)[C@H]2C(=O)O[C@H](c3ccccc3)[C@H](c3ccccc3)N2[C@@H]1c1ccc(O)cc1)C(=O)OC | 2.12 |
| CC1(C)[C@@H]2CC(C(O)C3C=CC4C(=O)N(c5ccccc5)C(=O)C4N3Nc3ccccc3)=C[C@H]1C2 (some centres undefined) | 2.58 |
| COc1ccc([Si](C)(C)[C@H]2[C@H](CCn3cc([C@H](O)c4ccccc4)nn3)O[C@@]3(C(=O)N(Cc4cccc(N5CCOC5=O)c4)c4ccccc43)[C@@H]2C)cc1 | 0.872 |
| COc1cc2c(cc1O)C=[N+](Cc1cccc(OC(F)(F)F)c1)CC2 | 0.319 |
| COC(=O)[C@@]1(Cc2ccc(OC)cc2)[C@H]2c3cc(C(=O)N(C)C)n(CCN4CNCC4=O)c3C[C@H]2CN1C(=O)c1ccccc1 | 0.324 |

System: not listed separately
Assay: E. coli growth modulation, two-sided OD650, primary screen, E. coli filamentation project, strain DRC41, 24 h (AID 1093);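 further: MC1000 strain lacking acrAB efflux and sulA so SOS filamentation is blocked; test concentration not given here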
Conditions: OD650, 24 h, higher = more signal, called active from +8 up or from −8 down

| Compound | z-score |
| --- | --- |
| CCOC(=O)C1=CCC(c2ccc(C)cc2)N(S(=O)(=O)c2ccc(C)cc2)C1 (centres undefined) | -0.422 (inactive) |
| CN(C)CCCNC(=O)[C@@]1(c2ccc([N+](=O)[O-])cc2)CC(=O)N(C2CCCCC2)[C@@H]1c1ccc(CO)cc1 | 0.59 (inactive) |
| CC(=O)N1Cc2ccccc2C[C@@]2(COC(c3ccc(OCCCO)cc3)=N2)C1=O | 1.81 (inactive) |
| COCCOC(=O)N1C(=O)[C@@]2(c3cc(C#CC4=CCCCC4)ccc31)[C@H](C(=O)Nc1nc3ccccc3s1)[C@H]1C(=O)O[C@H](c3ccccc3)[C@H](c3ccccc3)N1[C@@H]2c1ccc(OCCO)cc1 | 0.373 (inactive) |
| C=CC[C@]1(C(=O)N2CCCCC2)N=C(c2ccc(OCCCO)cc2)O[C@H]1c1ccccc1 | 1.14 (inactive) |
| O=C1NCC(=O)N2[C@@H]1C[C@@H](C(=O)O)[C@H]2c1cccc(OCCO)c1 | 0.0664 (inactive) |
| O=C1O[C@H](c2ccccc2)[C@H](c2ccccc2)N2[C@H]1[C@@H](C(=O)O)[C@]1(C(=O)Nc3ccc(C#CCCO)cc31)[C@H]2c1ccc(O)cc1 | 1.57 (inactive) |
| C=CCOC(=O)[C@H]1[C@@H]2C(=O)O[C@@H](c3ccccc3)[C@@H](c3ccccc3)N2[C@@H](c2ccc(OCCOC(=O)[C@@H]3C[C@@H]4C(=O)N[C@@H](CCCCN(C)C)C(=O)N4[C@@H]3c3ccc(O)cc3)cc2)[C@]12C(=O)Nc1ccc(I)cc12 | -1.34 (inactive) |
| CC(C)(C)OC(=O)CC[C@]12N=C(c3ccc(OCCCO)cc3)O[C@H]1c1ccccc1N(CCS(=O)(=O)c1ccccc1)C2=O | 0.522 (inactive) |
| CN(C)C(=O)[C@@]1(Cc2ccccc2CN=[N+]=[N-])N=C(c2ccc(OCCCO)cc2)O[C@H]1c1ccccc1 | 0.632 (inactive) |
| COc1cc2c(cc1OC)CN(C(=O)[C@H]1[C@@H]3C(=O)O[C@@H](c4ccccc4)[C@@H](c4ccccc4)N3[C@@H](c3ccc(O)cc3)[C@]13C(=O)Nc1ccc(C#CC4=CCCCC4)cc13)CC2 | 1.64 (inactive) |
| CN1C(=O)C2C=CC(C(O)c3cc(C(F)(F)F)cc(C(F)(F)F)c3)N(N3CCCCC3)C2C1=O (centres undefined) | -0.627 (inactive) |
| COCC(=C=CC[C@H](O)c1ccccc1OCCO)C[C@H](O)c1cc(Cl)cc(Cl)c1O | -0.628 (inactive) |
| CCCN1C(=O)[C@]2(CCS(=O)(=O)c3ccccc3)N=C(c3ccc(OCCCO)cc3)O[C@@H]2c2ccccc21 | 1.97 (inactive) |
| COc1cc2c(cc1OC)CN(C(=O)[C@H]1[C@@H]3C(=O)O[C@@H](c4ccccc4)[C@@H](c4ccccc4)N3[C@@H](c3ccc(O)cc3)[C@]13C(=O)Nc1ccc(C#CCNC(N)=O)cc13)CC2 | 0.395 (inactive) |
| CN(C)CCCNC(=O)[C@@]1(C)c2ccccc2C(=O)N(Cc2cc(F)cc(C(F)(F)F)c2)[C@H]1c1ccc(CO)cc1 | 0.0544 (inactive) |
| O=C1C2C=CC(C(O)C3CCCCC3)N(Nc3ccc([N+](=O)[O-])cc3)C2C(=O)N1c1ccccc1 (centres undefined) | -1.15 (inactive) |
| O=C1OCCC/C=C\[C@H]2OC34C=CCN(c5ccc6ccccc6c5)C(=O)[C@H]3N(CCCCCCO)C(=O)[C@@H]4C12 (some centres undefined) | 1.1 (inactive) |

| Compound | z-score |
| --- | --- |
| COCCOC(=O)N1C(=O)[C@@]2(c3cc(C#CCNC(N)=O)ccc31)[C@H](C(=O)NC[C@H](O)c1ccccc1)[C@H]1C(=O)O[C@H](c3ccccc3)[C@H](c3ccccc3)N1[C@@H]2c1ccccc1OCCO | -0.124 (inactive) |
| CC(C)(C)OC(=O)CC[C@@]12N=C(c3ccc(OCCCO)cc3)O[C@@H]1c1ccccc1N(CCS(=O)(=O)c1ccccc1)C2=O | 1.68 (inactive) |
| COC(=O)[C@@]1(Cc2ccc(F)cc2)[C@H]2c3cc(C(=O)N4CCCC4)n(Cc4cc(C)n(C)n4)c3C[C@H]2CN1C(=O)c1ccccc1 | 0.234 (inactive) |
| COC(=O)c1c(CC[C@@H](CO)NC(=O)N2CCC[C@H]2Cn2cc(-c3ccccn3)nn2)oc(C(C)=O)c1C(=O)OC | 1.25 (inactive) |
| CCOC(=O)[C@H]1CC=C2CC1C(=O)N1CCC[C@@H]1[C@@H]2O[Si](C)(C)C(C)(C)C (some centres undefined) | -0.558 (inactive) |
| C=CCC(OC(C)=O)[C@@H]1[C@@H](N(Cc2ccc(-c3ccccc3)cc2)C(=O)Cc2ccc(F)cc2)c2cc(OCCCO)ccc2N1C(=O)c1ccc(-c2ccccc2)cc1 (some centres undefined) | 0.996 (inactive) |
| CCOC(=O)C[C@H]1[C@H](OC(=O)Cc2ccc3c(c2)OCO3)[C@@H](NC(=O)c2ccc(-c3ccccc3)cc2)c2cc(OCCCO)ccc2N1C(=O)c1ccc2ccccc2n1 | 1.63 (inactive) |
| COCCCNC(=O)[C@@]1(Cc2ccccc2)N=C(c2ccc(OCCCO)cc2)O[C@H]1c1ccccc1 | 0.474 (inactive) |
| NC(=O)[C@@H]1[C@H]2C(=O)O[C@H](c3ccccc3)[C@H](c3ccccc3)N2[C@H](c2ccc(O)cc2)[C@@]12C(=O)Nc1ccc(C#CC3(O)CCCCCC3)cc12 | -0.441 (inactive) |
| COc1cc2c(cc1O)C(C1CC1)N(Cc1cc3c(cc1Br)OCO3)CC2 (centres undefined) | -1.91 (inactive) |
| CCCCCC1=C2CNC(CCC)(C(=O)OC)C=C2C(C)C1=O (centres undefined) | -0.48 (inactive) |
| COc1ccc(C(O)C2C=CC3C(=O)NC(=O)C3N2Nc2ccccn2)c2ccccc12 (centres undefined) | -0.794 (inactive) |
| COC(=O)C(CC#Cc1ccc2c(c1)[C@]1(C(=O)N2)[C@H](C(=O)O)[C@H]2C(=O)O[C@H](c3ccccc3)[C@H](c3ccccc3)N2[C@@H]1c1ccc(O)cc1)C(=O)OC | -0.913 (inactive) |
| CC1(C)[C@@H]2CC(C(O)C3C=CC4C(=O)N(c5ccccc5)C(=O)C4N3Nc3ccccc3)=C[C@H]1C2 (some centres undefined) | -0.936 (inactive) |
| COc1ccc([Si](C)(C)[C@H]2[C@H](CCn3cc([C@H](O)c4ccccc4)nn3)O[C@@]3(C(=O)N(Cc4cccc(N5CCOC5=O)c4)c4ccccc43)[C@@H]2C)cc1 | -0.565 (inactive) |
| COc1cc2c(cc1O)C=[N+](Cc1cccc(OC(F)(F)F)c1)CC2 | -1.31 (inactive) |
| COC(=O)[C@@]1(Cc2ccc(OC)cc2)[C@H]2c3cc(C(=O)N(C)C)n(CCN4CNCC4=O)c3C[C@H]2CN1C(=O)c1ccccc1 | 0.288 (inactive) |

— PubChem BioAssay
